In all, about 340,000 compounds went through this assay and about 2,100 (0.62%) were called active.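 The calls were made as follows: active = first-screen hits whose inhibition reached a set limit at any dose in the follow-up dose series; inconclusive = inhibition above the set first-screen limit but never retested; inactive = the rest.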 The list is a sample of the results. Results with a measured potency or affinity are listed apart.
biological target: Rac GTPase-activating protein 1 (Homo sapiens) (UniProt Q9H0H5); assay: blockers of MgcRacGAP-driven Rac1 GTP hydrolysis – biochemical, ADP Hunter fluorescence, primary and confirmatory, confirmation (AID 624330); settings: MgcRacGAP-stimulated Rac1 GTP hydrolysis, at 30 µM, hits give high values, GST-tagged Rac1 F28L mutant substrate;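 also: fluorescence reports GDP produced by GAP-driven GTP hydrolysis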
Sequence (Q9H0H5 whole entry, looked up): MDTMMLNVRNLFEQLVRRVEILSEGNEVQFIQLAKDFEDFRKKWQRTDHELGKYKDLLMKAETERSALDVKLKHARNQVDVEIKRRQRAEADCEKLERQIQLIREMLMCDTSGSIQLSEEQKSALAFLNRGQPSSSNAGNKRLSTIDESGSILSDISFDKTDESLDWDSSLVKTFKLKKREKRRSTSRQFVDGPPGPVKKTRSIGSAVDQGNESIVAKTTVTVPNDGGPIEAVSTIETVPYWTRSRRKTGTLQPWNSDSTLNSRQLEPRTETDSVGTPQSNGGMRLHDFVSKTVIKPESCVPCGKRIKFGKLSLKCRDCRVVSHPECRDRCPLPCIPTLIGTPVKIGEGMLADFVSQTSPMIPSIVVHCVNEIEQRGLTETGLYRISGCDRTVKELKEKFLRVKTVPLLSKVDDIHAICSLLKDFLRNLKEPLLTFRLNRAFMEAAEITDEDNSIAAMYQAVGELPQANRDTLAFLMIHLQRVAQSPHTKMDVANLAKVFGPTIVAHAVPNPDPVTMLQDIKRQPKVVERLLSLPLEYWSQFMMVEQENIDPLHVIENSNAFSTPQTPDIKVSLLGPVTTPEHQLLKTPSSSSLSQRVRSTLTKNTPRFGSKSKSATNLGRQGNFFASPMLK

inhibition, inactive:
Cc1c(C)c2cccnc2c2ncccc12 8.09%, O=C1CCCc2oc3ccc(NS(=O)(=O)c4cccc5cccnc45)cc3c21 -1.33%, COc1ccc(Br)cc1S(=O)(=O)n1nc(C)cc1C -4.17%, CCN(CC(=O)NCCCn1ccnc1)S(=O)(=O)c1ccc(C)cc1 -8.53%, O=C(c1cccn2c(=O)c3cc(Cl)ccc3nc12)N1CCN(Cc2ccc3c(c2)OCO3)CC1 9.42%, Cc1cc(C)c(C#N)c(Sc2ccc(N)cc2)n1 8.38%, COc1ccccc1CN1CC(C(=O)NCc2cnn(C)c2)CCC1=O (stereo not given) 5.74%, COc1cc(CNCc2ccco2)cc(OC)c1O 6.83%, COc1cccc(CNCc2cccc(OC)c2O)c1O -13.3%, CCOC(=O)c1ccccc1NC(=O)COC(=O)c1ccc(OCC(=O)N2CCOCC2)c(OCC)c1 4.78%, Cc1ccc(N(CC(=O)N2CCc3ccccc32)S(=O)(=O)c2cccs2)cc1 1.58%, COc1ccccc1OCC#CCNC1CCCCC1C (stereo not given) 22.6%, CCN1CCN(CC#CCOc2ccccc2OC)CC1 29.8%, COc1ccc(OCC#CCn2ccnc2)cc1 -14.9%, COc1ccccc1OCC#CCSc1ncccn1 7.44%, CC1CC(C)CN(S(=O)(=O)c2ccc(C(=O)Nc3sccc3C(N)=O)cc2)C1 (stereo not given) 3.38%, O=C(Cn1c(=O)cnc2ccccc21)Nc1cc(Cl)ccc1N1CCOCC1 -4.21%, CCN(CC(=O)Nc1ccc(OC)cc1)CC(=O)Nc1sc2c(c1C(=O)OC)CCCC2 3.58%, CCC(=O)Nc1c(C)cc(C)cc1Cl 12.3%, CCCC(=O)NC1=C(Cl)C(=O)c2ccccc2C1=O 24.7%, Cc1cccc(NC(=O)CN2CCN(C(=O)CN3C(=O)NC4(CCCCC4C)C3=O)CC2)c1C (stereo not given) 7.46%, CCN(CC)c1ccc(/C=N/NC(=O)c2ccoc2C)c(O)c1 2.9%, CCN(CC)c1ccc(/C=N/Nc2ccccc2)c(O)c1 5.91%, CCN(CC)c1ccc(/C=N/NC(=O)Cc2cccs2)c(O)c1 -34.9%, CCOC(=O)N/N=C/c1ccc(F)cc1F 3.61%, CCN(CC)c1ccc(/C=N/Nc2ccc(C)cc2)c(O)c1 11.6%, CCN(CC)c1ccc(/C=N/NC(=O)c2ccco2)c(O)c1 9.97%, CCN(CC)c1ccc(/C=N/Nc2nc(C)cc(=O)[nH]2)c(O)c1 22.4%, CCN(CC)c1ccc(/C=N/NC(=S)NCc2ccccc2)c(O)c1 12.5%, CCOc1ccc(N(CC(=O)Nc2cc(Cl)ccc2C)S(C)(=O)=O)cc1 -0.16%, CCOc1ccc(CC(=NCCO)C2=C(O)CC(C)(C)CC2=O)cc1OCC 2.19%, Cn1c(=O)oc2cc(S(=O)(=O)NCCN3CCc4ccccc4C3)ccc21 -3.64%, CCN(CC)C(=O)CN1C(=O)C(=O)c2ccccc21 6.56%, Nc1ccn(CCCN2CCN(Cc3cccc4ccccc34)CC2)c(=O)n1 19.7%, Cc1ccccc1N1CCN(C(=O)NCc2cccc(Cl)c2)CC1 2.37%, Cc1ccc(S(=O)(=O)N2CCC(C(=O)NC3CCCCC3C)CC2)cc1 (stereo not given) 17.3%, O=C(c1ccc(Cn2c(=O)[nH]c3ccccc3c2=O)cc1)N1CCN(c2ccccc2)CC1 -4.78%, CCOC(=O)CCNCC1COc2ccccc2O1 (stereo not given) 0.26%, CC(NC(=O)CCC(=O)NC(C)C1COc2ccccc2O1)C1COc2ccccc2O1 (stereo not given) 6.94%, COc1ccc2nc(NC(=O)CN(C)S(=O)(=O)c3cccs3)sc2c1 2.51%, Cc1c(C(=O)NC2CC(=O)N(c3ccc4c(c3)OCCO4)C2)cccc1[N+](=O)[O-] (stereo not given) 10.5%, O=S(=O)(Nc1ccc(-c2ccc(NS(=O)(=O)c3ccccc3)cc2)cc1)c1ccccc1 -20.9%, COc1ccc(NC(=O)C(Cl)=C(Cl)Cl)cn1 6.63%, COc1ccc(NC(=O)/C(Cl)=C(/Cl)S(=O)(=O)Cc2ccccc2)cn1 25.6%, COc1ccc(CS(=O)(=O)/C(Cl)=C(/Cl)C(=O)Nc2ccc(OC)nc2)cc1 19.4%, COc1ccc(NC(=O)Cc2ccccc2)cn1 3.42%, CC(C)(C)c1nnc2cccc(Cl)n12 0.67%, CCN1C(=O)[C@H]2[C@@H](c3ccc(-c4ccc(C(C)=O)cc4)c(OC)c3)N3CCCC[C@@]3(C(=O)OC)[C@H]2C1=O 5.29%, CCc1cc(=O)oc2cc(OC(C)C(=O)NCc3ccccn3)ccc12 (stereo not given) 7.67%, C/C(=N\NC(=O)c1ccc(NS(=O)(=O)c2cccs2)cc1)c1ccc(C(C)(C)C)cc1 8.43%, COCCNCc1ccccc1 -2.56%, COCCNc1nc(CSc2ccccc2)nc2sc(C)c(C)c12 8.51%, Cc1cc(C)cc(NC(=S)N2CCC(NC(=O)c3ccc(F)cc3)CC2)c1 4.86%, CCOc1ccc(NC(=O)C(NC(=O)C2CCC(C)CC2)C(C)C)cc1 (stereo not given) 8.67%, COc1cc(-c2cc(-c3ccc(F)cc3)nc(N)c2C#N)ccc1O 40.9%, CCOc1cc(-c2cc(-c3ccccc3)nc(N)c2C#N)ccc1O 38.4%, COc1cc(/C=C(\C#N)c2[nH]nc(N)c2C#N)cc(OC)c1O 0.59%, COc1ccc(-c2cc(-c3ccc(O)cc3)nc(N)c2C#N)cc1OC 11.9%, CCOc1cc(-c2cc(-c3ccc(C)cc3)nc(N)c2C#N)ccc1O 16.3%, CCCc1cc(-c2ccc(O)c(OCC)c2)c(C#N)c(N)n1 -0.99%, CCN(CC(=O)Nc1ccc(C#N)cc1)CC(=O)Nc1ccc2c(c1)OCCO2 4.07%, CCNC(=O)N1CCC(n2nccc2NC(=O)CCCc2ccccc2)CC1 6.88%, COc1ccccc1OCCC(=O)Nc1ccc2c(c1)OCO2 2.43%, C=CC[N+](C)(C)CCN1C(=O)C2C(c3ccccc3)C=CC(c3ccccc3)C2C1=O (stereo not given) -0.41%, C=CCC(NCc1ccco1)c1ccc(OC)c(OC)c1 (stereo not given) -6.08%, O=C(Oc1ccc2c(c1)OCC2=O)c1ccccc1 0.9%, O=c1oc(-c2cccc(S(=O)(=O)N3CCOCC3)c2)nc2ccccc12 13.7%, Cc1cccc(NC(=S)NC(=O)/C=C/c2ccccc2)n1 -2.63%, CC(C)(C)c1ccc(C(=O)NCC(=O)N2CCC3(CC2)NCCc2[nH]cnc23)cc1 11%, CCOc1cc(/C=N/NC(=O)c2cc(C)n(-c3ccc(F)cc3)c2C)ccc1O 16.4%, Cc1cccc(/C=N\NC(=O)c2ccccc2-n2cccc2)c1 5.46%, O=C(COc1ccccc1-c1ccccc1)N/N=C/c1ccc2ccccc2c1 6.35%, O=C(N/N=C/c1ccc[nH]1)c1ccccc1OCc1ccc(F)cc1 9.06%, O=C(N/N=C\c1ccc(O)c([N+](=O)[O-])c1)c1ccccc1-n1cccc1 -4.94%, COc1cc(/C=N/NC(=O)c2ccccc2O)ccc1OCC(=O)Nc1ccccc1 14.4%, O=C(N/N=C/c1ccc(Br)cc1)c1ccccc1-n1cccc1 10.6%, O=C(N/N=C\c1ccccc1)c1ccccc1-n1cccc1 6.39%, CC(=O)c1cccc(S(=O)(=O)NC2CCCCCC2)c1 1.69%, COc1ccc(C(C(=O)NC2CCCCC2)N(Cc2ccco2)C(=O)c2ccccn2)c(OC)c1 (stereo not given) 10.7%, CCCN(CCC)C(=O)c1ccc2c(c1)S(=O)(=O)c1ccccc1C2=O 6.12%, NC(=S)Nc1ccc(S(=O)(=O)c2ccc(NC(N)=S)cc2)cc1 10.8%, CC1(C)C(=O)OC(c2c3ccccc3cc3ccccc23)C(C)(C)C1=O (stereo not given) 1.71%, CC(NS(=O)(=O)c1cccc(S(=O)(=O)c2ccccc2)c1)C(=O)O (stereo not given) -5.11%, CCOC(=O)N1CCN(C(=O)c2cccc(S(=O)(=O)Nc3ccc(F)cc3)c2)CC1 4.83%, CCOC(=O)C1CCN(c2c(N3CCCC(C(=O)OCC)C3)c(=O)c2=O)CC1 (stereo not given) 4.65%, CN(C)CCNC(=O)c1onc(CSc2nc3ccccc3[nH]2)c1C(=O)NCCN(C)C 17.3%, Brc1ccc(-c2ccc(/C=N/Nc3nc4ccccc4[nH]3)o2)cc1 3.17%, COCCNC(=O)/C(C#N)=C/c1ccc(C(=O)O)cc1 0.25%, COc1cccc(C(=O)N2CCn3c2nc2ccccc23)c1 8.54%, O=C(Nc1nnc(C2CCCCC2)s1)C1CC(=O)N(c2ccc(F)cc2)C1 (stereo not given) 3.31%, COc1ccc(NC(=O)CSc2ccc3ccccc3c2)cc1S(=O)(=O)N1CCCCC1 8.21%, Cc1ccc2nc(C)cc(N/N=C/c3cccc(O)c3)c2c1 14.1%, COc1ccc(/C=N/Nc2cc(C)nc3ccccc23)cc1 14.7%, COc1cccc2c(N/N=C/c3ccc(O)c(O)c3)cc(C)nc12 27.1%, COc1cccc2c(N/N=C/c3ccccc3)cc(C)nc12 11%

Reference: PubChem BioAssay AID624330 (Southern Research Specialized Biocontainment Screening …, 2012)
